Results published in PubChem BioAssay (Tox21).
Results filed as inconclusive are left out. A number with no mark means an inactive call. Calls come from the whole dose curve; as a rule, active = well fitted cell-killing curve with a large enough effect in the repeat runs; inconclusive = weak or mixed curves, or effect the other way; inactive = no such curve, though single readings can be large or run the other way. Positions of bridges follow the written chain, without caps; N, C: chain ends. Where a SMILES comes first, the peptide text is derived from it. Non-standard residues stand in square brackets, D forms with d. Residues, ends and D or L forms follow the SMILES beside them. hArg = N=C(N)NCCCC[C@H](N)C(=O)O; Mpa = O=C(O)CCS

experiment: qHTS assay to identify small molecule agonists of the vitamin D receptor (VDR) signaling pathway - cell viability counter screen (AID 743224); settings: VDR-bla HEK293T viability, CellTiter-Glo luminescence, 16 h; series mostly up to 62.6 µM; activity change, negative = cytotoxicity: at the top concentration; note: nearly all actives have a fitted effect of over 50% in size
Source text: U.S. Tox21 Program National Center for Advancing Translational Sciences [NCATS] NIH Chemical Genomics Center [NCGC] U.S. Environmental Protection Agency [EPA] National Institutes of Environmental Health Sciences [NIEHS] National Toxicology Program [NTP] U.S. Food and Drug Administration [FDA] Tox21 Assay Overview: The vitamin D receptor (VDR), a member of nuclear hormone receptor superfamily, plays a critical role in calcium homeostasis and bone metabolism. It is also involved in cell differentiation and growth, and thrombogenicity. […] The cytotoxicity of the Tox21 compound library against the VDR-bla cell line was tested in parallel by measuring the cell viability using CellTiter-Glo assay (Promega, Madison, WI) in the same wells.
Tox21 Assay Protocol Summary: VDR-bla cells were dispensed at 2,000 cells/6 uL/well into black wall/clear-bottom 1536-well plates using a Multidrop Combi (Thermo Fisher Scientific, Waltham, MA) dispenser. After the assay plates were incubated at a 37C and 5% CO2 for 4 h, 23 nL of compounds dissolved in DMSO, positive controls or DMSO only was transferred to the assay plate by a Pintool station (Kalypsys, San Diego, CA). The plates were incubated at 37C and 5% CO2 for 16 h. After 1 uL of LiveBLAzerTM B/G FRET substrate was added using a Bioraptr Flying Reagent Dispenser (FRD) workstation (Beckman Coulter, Indianapolis, IN, USA), the plates were incubated at room temperature for 2 h, and fluorescence intensity was measured by an Envision plate reader (PerkinElmer, Shelton, CT). For cell viability readout that measures cytotoxicity, 3 ul/well of CellTiter-Glo reagent was added into the assay plates using a FRD. After 30 min incubation at room temperature, the luminescence intensity in the plates was measured using a ViewLux (PerkinElmer) plate reader.
% is set by controls: 0 for no effect and ±100 for the full control effect.

Row | SMILES | activity change, negative = cytotoxicity
1 | CC(O)COC(C)(C)C (stereo not given) | 14.1%
2 | CC(N)CCCC(C)(C)O (stereo not given) | -13.3%
3 | O=C1CCC(=O)N1Cl | 2.13%
4 | O=C(O)CCCCCC(=O)O | 4.46% [at 81.1 µM]
5 | CC(C)COC(=O)c1ccccc1 | 3.97%
6 | CC1=C(C(=O)O)N2C(=O)[C@@H](NC(=O)[C@H](N)C3=CCC=CC3)[C@H]2SC1 | 19.4%
7 | Fc1ccccc1 | 12.1% [at 81.1 µM]
8 | COC(=O)CCCCC(=O)O | -1.49%
9 | CCCCCCCCCCCCCCCCCC#N | -0.943% [at 81.1 µM]
10 | Nc1nnnn1-c1ccccc1 | -2.72%
11 | COC(=O)CCCCC(CCSS/C(CCO)=C(\C)N(C=O)Cc1cnc(C)nc1N)SC(C)=O (stereo not given) | 4.01%
12 | CCO | 4.47% [at 81.1 µM]
13 | Cc1ncc([N+](=O)[O-])n1CC(C)O (stereo not given) | 16.4%
14 | N[C@@H](Cc1ccc(O)cc1)C(=O)O | 18.1% [at 13.2 µM]
15 | CCCCCCCCCCOC(C)=O | 0.0921%
16 | CC(C)(CO)C(O)C(=O)NCCCO (stereo not given) | 5.69%
17 | ONc1ccccc1 | 9.67% [at 81.1 µM]
18 | CCOC(CN1CCN(CC(C)C(=O)c2ccccc2)CC1)c1ccccc1 (stereo not given) | -9.5% [at 29.1 µM]
19 | CCCCCC/C=C/C(=O)OC | -10.3%
20 | CC(=O)N[C@@H](CO)C(=O)N[C@@H](CC(=O)O)C(=O)N[C@@H](CCCCN)C(=O)N1CCC[C@H]1C(=O)O (Ac-SDKP-OH) | 3.13%

Row | SMILES | activity change, negative = cytotoxicity
21 | C=CCCCCCCCCC(=O)OCCCC | 8.66%
22 | OC1(c2ccc(Cl)cc2)CCNCC1 | -7.1%
23 | CCCCOC(=O)[C@H](C)O | 12.1%
24 | CC(=O)CCc1ccc(OC(C)=O)cc1 | -7.04%
25 | CCC(=O)CC | 1.92%
26 | CCCCC1CCC(O)CC1 (stereo not given) | -9.87%
27 | N[C@@H](CSCCCO)C(=O)O | -16.2% [at 29.1 µM]
28 | Nc1nc(-c2ccccc2)c(Br)c(=O)[nH]1 | -0.607%
29 | CSc1cnccn1 | -0.64%
30 | O=C(O)[C@H](O)c1ccccc1 | -0.337%
31 | CC1c2ccccc2CN1NC(=O)c1ccc(Cl)c(S(N)(=O)=O)c1 (stereo not given) | -15.4%
32 | Cc1cc(-c2ccccc2)nnc1NCCN1CCOCC1 | 19.3%
33 | OC[C@H]1O[C@@H](O[C@@H]2[C@@H](CO)O[C@](O)(CO)[C@H]2O)[C@H](O)[C@@H](O)[C@H]1O | 8.94%
34 | CC(=O)O[C@@H]1CC2CCC1(C)C2(C)C (stereo not given in full) | -2.66%
35 | C=C(C)[C@@H]1CC=C(C)CC1 | 2.92%
36 | COC(=O)/C=C\C(=O)O | 0.477%
37 | C/C(=C1\CCOC(=O)S1)N(C=O)Cc1cnc(C)nc1N | 17.4%
38 | NC(=O)[C@@H]1CSSCCC(=O)N[C@@H](CCCCN=C(N)N)C(=O)NCC(=O)N[C@@H](CC(=O)O)C(=O)N[C@@H](Cc2c[nH]c3ccccc23)C(=O)N2CCC[C@H]2C(=O)N1 ([Mpa][hArg]GDWPC-NH2; disulfide 1-7) | 22.8%
39 | CCCC(CC)c1ccccc1 (stereo not given) | -3.82%
40 | COC(C)(OC)OC | 12.1%
